Test results published in PubChem BioAssay (NCI).
About 79,000 compounds went through this panel and 15% of them were active in at least one assay; those are over-represented in the sample as a whole. The source made the active and inactive calls. Rule as the data show it: active = growth inhibition above about 70%; inactive = the rest.

Columns and labels:
[1] = NCI Yeast Anticancer Drug Screen. Data for the rad52 strain (AID 147);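 also: 0% = growth of vehicle-treated control cultures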; conditions: S. cerevisiae rad52 mutant growth inhibition, hits give high values
Procedure, shortened: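 Inhibition of yeast growth, referenced to vehicle controls, was the measured output for a strain with defective DNA damage repair.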

[2] = NCI Yeast Anticancer Drug Screen. Data for the rad50EPP+ strain (AID 151);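 also: 0% = growth of vehicle-treated control cultures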; conditions: S. cerevisiae rad50 mutant strain, hits give high values
Procedure, shortened: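 Genetically defined yeast (rad50EPP+, DNA damage repair alteration) is grown with compound, and inhibition of growth is expressed relative to vehicle-treated controls.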

[3] = NCI Yeast Anticancer Drug Screen. Data for the mgt1 strain (AID 153); conditions: S. cerevisiae mgt1 mutant growth inhibition, hits give high values
Procedure, shortened: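 In the mgt1 strain, test compounds were added and growth inhibition was determined relative to vehicle-treated controls.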

[4] = NCI Yeast Anticancer Drug Screen. Data for the rad50 strain (AID 155);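 also: 0% = growth of vehicle-only cultures of the same strain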; conditions: S. cerevisiae rad50 strain growth inhibition, hits give high values
Procedure, shortened: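 Cells are treated with compound, grown, and their growth is then scored against vehicle-only cultures of the same repair-deficient yeast strain.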

[5] = NCI Yeast Anticancer Drug Screen. Data for the mec2-1 strain (AID 157); conditions: S. cerevisiae mec2-1 strain, hits give high values
Procedure, shortened: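 Each compound was tested on mec2-1 yeast, a strain altered in DNA damage repair or cell cycle control. Growth inhibition is reported relative to vehicle.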

[6] = NCI Yeast Anticancer Drug Screen. Data for the rad14 strain (AID 159);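 also: 0% = growth of vehicle-treated control cultures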; conditions: S. cerevisiae rad14 strain growth inhibition, hits give high values
Procedure, shortened: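 Readout: yeast growth inhibition, referenced to vehicle-only cultures. Strain bears a defined alteration in DNA damage repair.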

[7] = NCI Yeast Anticancer Drug Screen. Data for the sgs1 mgt1 strain (AID 161);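 also: 0% = growth of cultures given vehicle only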; conditions: S. cerevisiae sgs1 mgt1 strain, hits give high values
Procedure, shortened: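 Inhibition of yeast growth, normalised to vehicle-treated controls, is reported for a strain bearing genetic alterations in DNA damage repair.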

[8] = NCI Yeast Anticancer Drug Screen. Data for the CLN2oe strain (AID 163);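 also: 0% = growth of vehicle-only control cultures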; conditions: S. cerevisiae CLN2oe strain, hits give high values
Procedure, shortened: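 First, the altered yeast strain was treated with each compound; second, its growth was measured; finally, inhibition was derived by comparison with vehicle controls.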

[9] = NCI Yeast Anticancer Drug Screen. Data for the cln2 rad14 strain (AID 165);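 also: 0% = growth equal to vehicle treated cultures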; conditions: S. cerevisiae cln2 rad14 strain, hits give high values
Procedure, shortened: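 Test compounds were added to cln2 rad14 yeast cultures; inhibition of growth was then determined by comparison with vehicle treatment.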

[10] = NCI Yeast Anticancer Drug Screen. Data for the bub3 strain (AID 167); conditions: S. cerevisiae bub3 mutant strain, hits give high values
Procedure, shortened: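 Part of a panel of yeast mutants defective in DNA damage repair or cell cycle regulation. Each strain is grown with compound, and inhibition is calculated relative to solvent-treated cultures.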

[11] = NCI Yeast Anticancer Drug Screen. Data for the wt2 strain (AID 169);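 also: 0% = growth of vehicle-treated yeast cultures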; conditions: S. cerevisiae wt2 strain growth inhibition, hits give high values
Procedure, shortened: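 The panel's yeast strains carry defined changes in DNA repair or cell cycle genes. Each strain is grown with compound, and growth loss is scored relative to vehicle.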

[12] = NCI Yeast Anticancer Drug Screen. Data for the sgs1 strain (AID 173);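 also: 0% = growth of vehicle-only control cultures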; conditions: S. cerevisiae sgs1 mutant, hits give high values
Procedure, shortened: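 Vehicle-treated cultures served as reference for growth inhibition of a yeast strain altered in DNA damage repair or cell cycle control after compound exposure.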

[13] = NCI Yeast Anticancer Drug Screen. Data for the mlh1 rad18 strain (AID 175); conditions: S. cerevisiae mlh1 rad18 strain growth inhibition, hits give high values
Procedure, shortened: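 Inhibition values reflect reduced growth of mutant yeast versus vehicle-treated controls following compound exposure; the mutations affect DNA damage repair.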

[14] = NCI Yeast Anticancer Drug Screen. Data for the rad18 strain (AID 177); conditions: S. cerevisiae rad18 mutant growth inhibition, hits give high values
Procedure, shortened: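 Steps: expose repair-mutant yeast to compound; measure growth; express as inhibition relative to vehicle control.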

[15] = NCI Yeast Anticancer Drug Screen. Data for the wt1 strain (AID 149);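 also: 0% = growth of vehicle-treated wt1 cultures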; conditions: S. cerevisiae wt1 strain (SPY 50644) growth inhibition, hits give high values
Procedure, shortened: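 The wt1 strain was treated with compounds, and growth was compared with vehicle-treated cultures to give inhibition.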

[16] = NCI Yeast Anticancer Drug Screen. Data for the mlh1 strain (AID 171);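 also: 0% = growth of vehicle-treated control cultures of the same strain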; conditions: S. cerevisiae mlh1 strain growth inhibition, hits give high values
Procedure, shortened: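 Inhibition values reflect reduced yeast growth in the presence of compound, referenced to vehicle controls, using a strain chosen for its alteration in DNA repair or cell cycle control.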

[17] = at 5.0 µM (retest, dose inferred, filed as 0.5)
[18] = at 50.0 µM (retest, dose inferred, filed as 5.0)

Measured: growth inhibition

CCCN(CCC)c1c([N+](=O)[O-])cc(S(N)(=O)=O)cc1[N+](=O)[O-]
inactive: [1]; at 1.2 µM 8% | [1]; at 3.7 µM 25% | [1]; at 11.0 µM 28% | [1]; at 33.0 µM 60% | [1]; at 100.0 µM 23% | [2]; at 1.2 µM -23% | [2]; at 3.7 µM -33% | [2]; at 11.0 µM -31% | [2]; at 33.0 µM -23% | [2]; at 100.0 µM -22% | [3]; at 1.2 µM -1% | [3]; at 3.7 µM 0% | [3]; at 11.0 µM -11% | [3]; at 33.0 µM 25% | [3]; at 100.0 µM -2% | [4]; at 1.2 µM 14% | [4]; at 3.7 µM 12% | [4]; [17] -5% | [4]; at 11.0 µM 33% | [4]; at 33.0 µM 44% | [4]; [18] 26% | [4]; at 50.0 µM 63.4% | [4]; at 100.0 µM 15% | [5]; at 1.2 µM -7% | [5]; at 3.7 µM 0% | [5]; [17] -13% | [5]; at 11.0 µM -25% | [5]; at 33.0 µM 32% | [5]; [18] 15% | [5]; at 50.0 µM 51.8% | [5]; at 100.0 µM -2% | [6]; at 1.2 µM -11% | [6]; at 3.7 µM -18% | [6]; at 11.0 µM -24% | [6]; at 33.0 µM 29% | [6]; at 100.0 µM -2% | [7]; [17] -11% | [7]; [18] 35% | [7]; at 50.0 µM 47.7% | [8]; at 1.2 µM -11% | [8]; at 3.7 µM -3% | [8]; at 11.0 µM -4% | [8]; at 33.0 µM 30% | [8]; at 100.0 µM 2% | [9]; [17] 2% | [10]; at 1.2 µM -13% | [10]; at 3.7 µM -22% | [10]; [17] 4% | [10]; at 11.0 µM -17% | [10]; at 33.0 µM 32% | [10]; at 100.0 µM -9% | [11]; at 1.2 µM -6% | [11]; at 3.7 µM -2% | [11]; at 11.0 µM -7% | [11]; at 33.0 µM 3% | [11]; at 100.0 µM -2% | [12]; at 1.2 µM 3% | [12]; at 3.7 µM 10% | [12]; at 11.0 µM 16% | [12]; at 33.0 µM 30% | [12]; at 100.0 µM 6% | [13]; [17] 9% | [14]; at 1.2 µM -8% | [14]; at 3.7 µM -1% | [14]; at 11.0 µM 6% | [14]; at 33.0 µM 50% | [14]; at 100.0 µM 0%
active: [9]; [18] 73% | [9]; at 50.0 µM 85.3% | [10]; [18] 80% | [10]; at 50.0 µM 89.5% | [13]; [18] 70% | [13]; at 50.0 µM 72.9%

CCCCN(CCCC)CC(C(C)=O)C(c1ccccc1)c1c(O)c2ccccc2oc1=O (stereo unspecified)
inactive: [1]; at 1.2 µM 2% | [1]; at 3.7 µM 3% | [1]; at 11.0 µM 2% | [1]; at 33.0 µM 3% | [1]; at 100.0 µM 2% | [15]; at 1.2 µM 0% | [15]; at 3.7 µM -1% | [15]; at 11.0 µM -1% | [15]; at 33.0 µM -3% | [15]; at 100.0 µM -4% | [4]; at 1.2 µM 2% | [4]; at 3.7 µM 2% | [4]; [17] 22% | [4]; at 11.0 µM 4% | [4]; at 33.0 µM 3% | [4]; [18] 22% | [4]; at 100.0 µM 1% | [5]; at 1.2 µM 3% | [5]; at 3.7 µM 2% | [5]; [17] 25% | [5]; at 11.0 µM -1% | [5]; at 33.0 µM -1% | [5]; [18] 25% | [5]; at 50.0 µM 69.6% | [5]; at 100.0 µM 5% | [6]; at 1.2 µM 5% | [6]; at 3.7 µM 3% | [6]; at 11.0 µM 2% | [6]; at 33.0 µM -2% | [6]; at 100.0 µM -24% | [7]; [17] 10% | [7]; [18] 10% | [8]; at 1.2 µM 1% | [8]; at 3.7 µM 6% | [8]; at 11.0 µM 5% | [8]; at 33.0 µM -2% | [8]; at 100.0 µM -3% | [9]; [17] 51% | [9]; [18] 51% | [10]; at 1.2 µM 4% | [10]; at 3.7 µM 2% | [10]; [17] 4% | [10]; at 11.0 µM 15% | [10]; at 33.0 µM 22% | [10]; [18] 4% | [10]; at 100.0 µM 6% | [16]; at 1.2 µM 0% | [16]; at 3.7 µM -2% | [16]; at 11.0 µM -2% | [16]; at 33.0 µM 1% | [16]; at 100.0 µM -28% | [12]; at 1.2 µM -4% | [12]; at 3.7 µM -6% | [12]; at 11.0 µM -7% | [12]; at 33.0 µM -4% | [12]; at 100.0 µM 9% | [13]; [17] 22% | [13]; [18] 22% | [14]; at 1.2 µM -3% | [14]; at 3.7 µM -9% | [14]; at 11.0 µM -10% | [14]; at 33.0 µM -12% | [14]; at 100.0 µM -8%
active: [4]; at 50.0 µM 71.3% | [7]; at 50.0 µM 84.2% | [9]; at 50.0 µM 81.5% | [10]; at 50.0 µM 74.5% | [13]; at 50.0 µM 76.8%
